# ERa SRC1 inh = blocks coactivator binding to human estrogen receptor alpha | inhibition, % at 25.6 µM | 86,000 compounds, 1.7% hits | P03372 | TR-FRET ER-alpha LBD / SRC-1 peptide, estradiol-bound; in the data active means inhibition above about 50%
# Target sequence (P03372 whole entry, looked up, the tested form may be a part): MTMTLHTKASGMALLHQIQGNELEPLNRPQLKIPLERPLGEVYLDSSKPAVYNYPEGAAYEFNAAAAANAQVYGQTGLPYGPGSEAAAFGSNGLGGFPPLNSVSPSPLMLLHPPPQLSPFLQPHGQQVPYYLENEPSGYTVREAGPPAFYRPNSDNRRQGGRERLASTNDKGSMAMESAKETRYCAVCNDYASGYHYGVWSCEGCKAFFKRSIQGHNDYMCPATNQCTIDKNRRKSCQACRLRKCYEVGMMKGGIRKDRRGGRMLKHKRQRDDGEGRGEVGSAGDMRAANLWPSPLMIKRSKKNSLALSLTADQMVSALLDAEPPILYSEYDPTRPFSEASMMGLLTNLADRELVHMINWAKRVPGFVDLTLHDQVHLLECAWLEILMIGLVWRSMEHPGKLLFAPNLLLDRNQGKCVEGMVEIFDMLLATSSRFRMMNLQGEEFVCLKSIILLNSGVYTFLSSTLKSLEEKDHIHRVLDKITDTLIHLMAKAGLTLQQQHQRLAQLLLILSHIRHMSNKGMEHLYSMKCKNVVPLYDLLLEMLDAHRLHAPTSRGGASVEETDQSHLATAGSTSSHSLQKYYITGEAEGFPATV
# ERb SRC1 inh = ER-beta (human) coactivator binding inhibition | TR-FRET ER-beta LBD / SRC1-Cy5 peptide binding; receptor agonist-loaded with 1 µM estradiol | inhibition, % at 25.6 µM | 86,000 compounds, 1.3% hits;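 active means compounds whose percent inhibition of the receptor-coactivator binding signal exceeds about 50% in the single-dose screen, limit read from the data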
# MRP reversal = reverses drug resistance mediated by MRP; H69AR cells + 2 uM doxorubicin, CellTiter-Glo, 72 h; differential viability (reversal), % at 10 µM; 85,000 compounds, 0.04% hits; AID 602;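 active means viability drop by adding the cancer drug above about 55%, with treated viability meeting a 40% cutoff, limit read from the data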;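 further: larger differential means the compound sensitizes cells more to doxorubicin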
# MRP1 act = activators of MRP-1. H69AR cells + doxorubicin, viability rescue, CellTiter-Glo. viability increase, % at 10 µM. 140,000 compounds, 0.61% hits;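 active means viability gain under doxorubicin at or above a set limit, the compound median plus 3 SD, cut at about 4.7% in these data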;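 further: MRP-1 overexpressing cells given doxorubicin 25 µM after compound pretreatment; 18-22 h compound pretreatment then 72 h with doxorubicin before readout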
# ERa SRC1 pot = enhances coactivator binding to human estrogen receptor alpha; TR-FRET ERalpha-LBD/SRC-Cy5 coactivator binding, 2 h; 100 = basal binding, no effect; coactivator binding (% of control), % at 25.6 µM; 86,000 compounds, 1.3% hits; in the data active means activity above about 200%;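 further: binding measured in presence of low estradiol as agonist stimulus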
# Hits are given with their value; – = inactive; · = not tested or not shown; [ ] = dose if it differs, or a comment. Only some compounds are listed: those with a hit (about 2.7% of all), similar ones and a draw of the others.
SMILES,ERa SRC1 inh,ERb SRC1 inh,MRP reversal,MRP1 act,ERa SRC1 pot
CCOc1ccccc1-n1c(O)c(C=Nc2ccc(N(CC)CC)cc2)c(=O)[nH]c1=O,62[fluorescence artefact?],–,–,–,–
O=C(C1CCC(=O)N1Cc1ccccc1Cl)N1CCC2(CC1)OCCO2 (stereo not given),–,–,–,–,809[fluorescence artefact?]
Clc1ccc(COC(Cn2ccnc2)c2ccc(Cl)cc2Cl)c(Cl)c1 (stereo not given),–,–,–,–,–
O=C(c1ccc2nc(-c3ccco3)c(-c3ccco3)nc2c1)N1CCC2(CC1)OCCO2,56[fluorescence artefact?],76[fluorescence artefact?],–,–,–
Clc1cccc(Cl)c1C1N2CCCN12 (stereo not given),–,81[fluorescence artefact?],–,–,–
CC(C)N1CCN(c2ccc(O)cc2)CC1,·,·,·,–,·
O=C(CF)NC(Nc1cccc2cccnc12)C(Cl)(Cl)Cl (stereo not given),·,·,·,–,·

# From PubChem BioAssay
